Hits are enriched below; roughly 19% of the tested compounds scored in any of these assays.
TDP1 cell noCPT: qHTS for Inhibitors of human tyrosyl-DNA phosphodiesterase 1 (TDP1): qHTS in cells in absence of CPT. DT40 Tdp1-/- hTDP1 cells, no CPT, ATP luminescence, 48 h. Potency, µM (doses to about 46.2 µM), without a hit: at the highest dose activity change, negative = growth inhibition, hits mostly inhibitors. 15% of 420,000 active; note: nearly all actives have a fitted effect of over 55% in size
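Chicken DT40 Tdp1-/- cells stably complemented with human TDP1 were seeded at 400 cells/well with DMSO in place of 20 nM camptothecin. After compound pinning, cells grew at least 48 hr at 37 °C; viability read by CellTiter-Glo luminescence.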
HT1080NT lethal: kills 2HG-producing HT-1080-NT fibrosarcoma cells | 1.6% of 360,000 active | HT-1080-NT fibrosarcoma viability, CellTiter-Glo ATP luminescence, 48 h | Potency, µM (top dose mostly 46.1 µM), without a hit: at the top dose activity, negative = less viability, actives largely listed as cytotoxic | AID 686970;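 note: NT is the 2HG producing partner of a matched IDH1 knockdown line; 0% = DMSO-treated cells and -100% = media-only wells without cells; nearly all actives have a fitted effect of over 55% in size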
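Fibrosarcoma NT cells, 750 per well in 5% FBS RPMI, were exposed to compound for 48 hours. Viability: CellTiter-Glo luminescence.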
KB-3-1 cytotox: kills parental KB-3-1 adenocarcinoma cells. KB-3-1 viability, CellTiter-Glo ATP luminescence, 72 h. Potency, µM (series often up to 46.1 µM), actives largely listed as cytotoxic. 1.4% of 400,000 active; note: nearly all actives have a fitted effect of over 60% in size
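KB-3-1 parental drug-naive adenocarcinoma cells in DMEM/10% FBS, incubated 72 h at 37 C with pin-transferred compounds across a concentration series. Viability by CellTiter-Glo luminescence; concentration-response curves fitted after normalization.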
HT1080 IDH1KD tx: toxicity to HT-1080 IDH1 knockdown cells (counter line); HT-1080 IDH1 knockdown viability, ATP luminescence, 48 h; Potency, µM (titrated, usually from 46.1 µM), for inactives: at the top dose activity, negative = toxicity, hits mostly cytotoxic; 2% of 360,000 active;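 note: 0% = DMSO wells and -100% = cell-free medium wells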
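Luminescent ATP read-out (CellTiter-Glo, 10 min at room temperature) after 48 h compound exposure at 37 °C gave viability of IDH1-knockdown HT-1080 cells. Activity was normalised to DMSO and cell-free wells, then fitted as concentration-response curves.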
DT40 TDP1 CPT: DT40-hTDP1 cell growth loss with CPT | chicken DT40 Tdp1-/-;hTDP1 cells + 20 nM CPT, ATP luminescence, 48 h | Potency, µM (doses to about 46.2 µM), without a hit: top-dose activity change, negative = growth inhibition, usual class: inhibitors | 12% of 420,000 active | AID 686979; note: nearly all actives have a fitted effect of over 55% in size
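Chicken DT40 Tdp1-/- cells complemented with human TDP1, 400 cells/well, exposed to compounds plus 20 nM camptothecin for at least 48 h at 37 C; viability read as ATP content by CellTiter-Glo luminescence.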
KB-V1 cytotox: KB-V1 MDR subline cytotoxicity. 3.4% of 400,000 active. KB-V1 MDR cells viability, CellTiter-Glo, 72 h. AID 1347076. Potency, µM (top dose mostly 46.1 µM), actives largely listed as cytotoxic; note: nearly all actives have a fitted effect of over 60% in size
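Cytotoxicity via CellTiter-Glo luminescence after 72 h compound exposure at 37 degrees C. Cells: drug-selected KB-V1 line, DMEM phenol-red free plus 10% FBS. Compounds tested at multiple concentrations; normalized data fitted to concentration-effect curves.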
The depositor's hits bear a star; i = inactive; ? = inconclusive; / = not tested or not shown; [ ] = remark or other dose. Calls come from the whole dose curve; as a rule, active = well fitted curve in the direction sought with a large enough effect; inconclusive = small, poorly fitted or top-dose-only effect, or another doubt; inactive = no such curve, though single readings can be large; an effect the other way counts as inactive or inconclusive. Unless noted, % is set by controls: 0 for no effect and ±100 for the full control effect; potency is the fitted concentration of half-maximal effect.

SMILES	TDP1 cell noCPT	HT1080NT lethal	KB-3-1 cytotox	HT1080 IDH1KD tx	DT40 TDP1 CPT	KB-V1 cytotox
COc1ccc(-c2cc(=S)ss2)cc1	?	/	/	/	19µM*	/
Cn1cc(/C=C(\C#N)C(=O)Nc2cccc([N+](=O)[O-])c2)c2ccccc21	8.2µM*	14%	?	16%	13µM*	i
COc1ccccc1N1CCN(S(=O)(=O)CCNC(=O)C(C)Oc2ccccc2)CC1 (configuration not stated)	?	-9%	i	-10%	?	i
CCOC(=O)C1(C)CCCN1C(=O)c1ccc(C)cc1 (configuration not stated)	-17%	3%	i	16%	-24%	i
CCCCN(CCC#N)c1ccc(/C=C/c2ccnc3ccccc23)cc1	10µM*	/	?	/	10µM*	18µM*
Cc1ccc(CNC(=O)/C=C/[C@H]2O[C@@H](n3cc(C)c(=O)[nH]c3=O)C[C@@H]2O)o1	2%	-1%	i	-10%	2%	i
CCOC(=O)N1CCc2c(sc3c2c(=O)n(Cc2ccccc2)c(=O)n3Cc2ccc(C)cc2)C1	?	2%	i	11%	?	i
Cc1ccccc1OCC(=O)N/N=C/c1cn(Cc2ccccc2)c2ccccc12	?	?	?	?	-29%	i
NC(N)=NC(N)=Nc1cccc(Cl)c1	21µM*	8%	i	-1%	?	i
C#CCN1N=C(c2ccc(C)cc2)CSC1=O	-2%	1%	i	2%	0%	i
COC(=O)c1cc2n(n1)CCN(Cc1ccc(OC)cc1)C2=O	-32%	14%	i	9%	-13%	i
CCNc1ncc2nc(-c3ccc(Cl)cc3)c(=O)n(-c3ccccc3)c2n1	-7%	/	/	/	-4%	/
CCOC(=O)CNC(=O)c1cc2c(=O)[nH]c3ccc(C)cc3c2s1	10%	7%	i	16%	35%	i
COC(=O)N/N=C/c1cn(Cc2ccccc2F)c2ccccc12	?	-17%	i	-27%	-3%	i
CN1CCc2c(sc3c2c(=O)n(-c2cccc(Cl)c2)c2nncn32)C1	-29%	-13%	i	0%	?	i
Cc1ccccc1OCC(=O)Nc1ccc([N+](=O)[O-])cc1	?	-1%	i	?	-32%	i
COc1ccc(-c2cc(C(=O)N/N=C/c3ccc(OC)c(COCC(F)(F)C(F)F)c3)c3ccccc3n2)c(OC)c1	5.8µM*	-2%	i	2%	5.8µM*	i
COc1ccc(OC)c(CNS(=O)(=O)c2ccc3c(c2)CCCN3C(C)=O)c1	?	/	i	/	?	i
CC(C)Oc1ccc(C(=O)Nc2cccc(S(=O)(=O)N3CCCC3)c2)cc1	21µM*	0%	?	-14%	29µM*	?
Cc1nn2c(=O)cc(COC(=O)c3ccccc3NC(=O)c3ccccc3C)nc2s1	-2%	/	/	/	3%	/
Cc1ccc2c(c1)/C(=C/c1ccc(F)cc1)C(=O)N2	21µM*	?	i	?	?	i
Cc1ccc(S(=O)(=O)c2nc(-c3ccc(Cl)cc3)oc2N2CCCCCC2)cc1	?	/	i	/	?	i
COc1ccc(S(=O)(=O)N(Cc2ccc(OC)c(OC)c2)Cc2ccco2)cc1	18µM*	-13%	i	-12%	23µM*	?
CC1=C(C(=O)N(C(C)C)C(C)C)CC(CC(=O)NC2CC2)C(=O)N1Cc1ccc(C(C)(C)C)cc1 (configuration not stated)	29µM*	-7%	i	2%	?	?
Cc1ccc(CN2CCN(C(=O)/C=C/[C@H]3O[C@@H](n4cc(C)c(=O)[nH]c4=O)C[C@@H]3O)CC2)cc1	3%	1%	i	18%	-2%	i
SMILES	TDP1 cell noCPT	HT1080NT lethal	KB-3-1 cytotox	HT1080 IDH1KD tx	DT40 TDP1 CPT	KB-V1 cytotox
CCOC(=O)N1CCc2cc(OC)c(OC)c3c2c1cc1cc(OC)c(OC)cc13	12µM*	?	4.1µM*	16µM*	?	2.3µM*
Cc1ccsc1C(=O)OCC(=O)NC1CCCC(C)C1C (configuration not stated)	-22%	-1%	/	4%	-15%	/
NNc1nc(N)c2c(n1)-c1ccccc1CC21CCCC1	16µM*	-15%	i	-21%	10µM*	i
CCOc1ccc(N2CC(NC(=O)c3ccco3)CC2=O)cc1 (configuration not stated)	7%	/	/	/	3%	/
COc1ccc(CCNC(=O)c2cc(-c3ccccn3)nc3c(Cl)cccc23)cc1OC	?	5%	?	13%	-21%	i
COC(=O)[C@]12CCCCC=C1N(Cc1ccc3c(c1)OCO3)C(=O)[C@H](CC(=O)N1CCCCC1)C2	?	-13%	i	-1%	?	?
COc1cc(NC(=O)CCl)ccc(=O)c1	18µM*	21µM*	i	23µM*	13µM*	?
COc1ccc(N2c3ccccc3CN(Cc3ccccc3)[C@@H](C)[C@H]2Cc2c(C)cccc2C)cc1	16µM*	11%	?	8%	18µM*	?
COc1cc(CC(=O)NCc2ccc3c(c2)OCO3)cc(OC)c1OC	-20%	13%	?	8%	-25%	i
CC(CC(=O)N1CCN(S(=O)(=O)c2ccc(Cl)cc2)CC1)n1cncn1 (configuration not stated)	4%	12%	i	15%	2%	i
CC(C)[C@H](NC(=O)c1ccccc1F)C(=O)OCC(=O)Nc1sccc1C(N)=O	12µM*	4%	i	6%	?	i
O=S(=O)(NCC1(N2CCOCC2)CCCCC1)c1ccc(F)c(F)c1F	?	2%	i	2%	10µM*	i
CCC(=O)c1ccc(N2CCN(C(=O)c3ccccc3Br)CC2)c(F)c1	10µM*	-5%	?	-3%	?	?
COc1ccc(/C=C2\CN(Cc3ccccc3)C/C(=C\c3ccc(OC)cc3)C2=O)cc1	16µM*	?	?	23µM*	10µM*	?
Cc1ccc(C(=O)NCc2ccccc2)cc1NC(=O)c1nsc2ccccc12	16µM*	/	?	/	?	?
O=c1cc(/C=C/c2cccs2)[nH]c2ccccc12	2.1µM*	-23%[9.24 µM]	?	7.1µM*	2.6µM*	?
Cc1nc2ccccc2c2nc(NC(=O)C(F)(F)F)nn12	-11%	-16%	i	-18%	26%	i

Source: PubChem BioAssay
